Source: PubChem (The Scripps Research Institute Molecular Screening Center)
GPR151 activ: activators of human GPR151, primary screen, cell-based, PathHunter beta-arrestin, luminescence. hit rate 1% among 650,000. G-protein coupled receptor 151 (Homo sapiens), Q8TDV0. PathHunter beta-arrestin GPR151 cells. activation, % at 11.2 µM; in the data active means activation above about 4.9%
Target sequence (Q8TDV0 whole entry, looked up): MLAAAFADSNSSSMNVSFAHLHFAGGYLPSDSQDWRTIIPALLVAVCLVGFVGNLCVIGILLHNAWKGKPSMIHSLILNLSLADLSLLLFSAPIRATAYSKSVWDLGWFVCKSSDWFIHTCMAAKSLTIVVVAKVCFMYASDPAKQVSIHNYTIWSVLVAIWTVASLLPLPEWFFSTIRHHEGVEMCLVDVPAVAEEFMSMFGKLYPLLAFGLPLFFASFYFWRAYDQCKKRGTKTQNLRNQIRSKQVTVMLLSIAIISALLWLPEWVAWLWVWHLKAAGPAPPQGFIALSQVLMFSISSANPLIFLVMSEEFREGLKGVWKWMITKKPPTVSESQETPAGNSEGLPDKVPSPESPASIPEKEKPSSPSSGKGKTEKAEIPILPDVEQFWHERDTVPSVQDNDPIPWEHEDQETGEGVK
MITF inh: MITF inhibitors, primary screen, biochemical, AlphaScreen, human | hit rate 0.91% among 650,000 | AlphaScreen MITF homodimerization, bead proximity signal | Microphthalmia-associated transcription factor (Homo sapiens), O75030 | inhibition, % at 2.6 µM; in the data active means inhibition above about 50%
TEAD-YAP block: TEAD-YAP interaction inhibition, primary screen, TEAD-YAP interaction inhibitor project, luminescence, HEK-TIYL cells; AID 1259422, 2018; hit rate 1.4% among 640,000; inhibition, % at 9.12 µM; TEAD-Gal4/YAP UAS-luciferase luminescence; in the data active means inhibition above about 32%
FBW7 act: FBW7 E3 ligase activators, primary screen, biochemical, AlphaScreen, human | AlphaScreen FBW7–phospho-cyclin E peptide binding, activator screen | F-box/WD repeat-containing protein 7 (Homo sapiens), Q969H0 | AID 1259310, 2017 | hit rate 0.13% among 650,000 | normalized activity (activation), % at 26.1 µM; in the data active means normalized activity above about 1.9%;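 further: purified mutant Fbw7 with reduced substrate affinity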
GPR151 conf act: GPR151 activators, triplicate retest, confirmation, cell-based, PathHunter beta-arrestin, luminescence; GPR151 PathHunter beta-arrestin cells, 90 min; % of EA-reagent control over plate median; shares compounds with GPR151 activ; 6,700 tested, under 10 active; AID 1508609, 2020; activation, % at 11.2 µM;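 active means mean percent activation across replicates above the confirmation screen cutoff of 4.91%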
GPR119 counter: GPR119 activators in beta-arrestin cells, counter-screen for GPR151 activator project, cell-based, PathHunter beta-arrestin, luminescence, triplicate. 90 min; 0 = compound-well median, 100 = enzyme-acceptor control. shares compounds with GPR151 activ. activation, % at 11.2 µM. hit rate 0.3% among 6,700;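 active means mean percent activation in the counterscreen above 29.09%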;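 further: counterscreen on off-target GPR119 to flag nonselective hits from the GPR151 activator screen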
Numbers stand for hits; n = inactive; x = no result given; ! = not active in a repeat. A selection: hits, their analogues and other compounds. The true share with any hit is near 3.5%.

SMILES	GPR151 activ	MITF inh	TEAD-YAP block	FBW7 act	GPR151 conf act	GPR119 counter
CO[C@H]1[C@H](NC(=O)c2ccccn2)c2ccccc2C12CCN(C(=O)Cn1cnnn1)CC2	n	n	n	n	x	x
Cc1cc(C(=O)Nc2sc3c(c2C#N)CCC(C)C3)cs1 (configuration not stated)	8.3	n	n	n	n	n
O=C(/C=C/c1ccccc1Cl)NC(=S)NNC(=O)c1cccs1	n	n	n	n	x	x
CCOc1ccc(-n2c(CNC(=O)Cc3ccccc3)nnc2SCC(=O)N2N=C(c3cccs3)CC2c2ccc(F)cc2)cc1 (configuration not stated)	n	n	n	n	x	x
CCOc1ccc(/C=C/C(=O)Oc2ccc(Cl)cc2Cl)cc1	n	n	n	n	x	x
CCOC(=O)c1c(-c2ccc(C)cc2)csc1NC(=O)CN1CCOCC1	n	n	n	n	x	x
O=C(NN1C(=O)CSC1=S)c1ccccc1	n	n	n	n	x	x
COc1ccc(N=Cc2c(O)[nH]c(=S)[nH]c2=O)cc1OC	7.2	n	n	n	n	n
Cc1ccc(OCCOc2ccc(Oc3nc(N(C)C)nc(N(C)C)n3)nn2)cc1	5.3	n	n	n	n	n
CCCOC(=O)C1=C(C)NC2=C(C(=O)CC(c3cccs3)C2)C1c1coc2ccccc2c1=O (configuration not stated)	n	n	n	n	x	x
Cc1n[nH]c(C)c1CCN(C)C(=O)CC1C(=O)NCCN1Cc1ccc(F)c(F)c1 (configuration not stated)	n	n	n	n	x	x
CN1CCN(C2=CC(=[N+]3CCCCC3)CC(C)(C)C2)CC1	n	n	n	n	x	x
CCOc1ccc(-n2nc(C(=O)NCc3ccc(F)cc3)c3ccccc3c2=O)cc1	6.4	n	n	n	n	n
COc1ccc(-c2noc(N3CCC(C(=O)NCc4ccc5c(c4)OCO5)CC3)n2)cc1	7.9	n	n	n	n	n
Cc1nc(NS(C)(=O)=O)sc1C(=O)O	5.0	n	n	n	n	n
CC(C)CC(OC(=O)CN1C(=O)COc2ccccc21)C(=O)NC1CCCCC1 (configuration not stated)	n	n	n	n	x	x
N#C/C(=C\c1cccc(Cl)c1)C(=O)Nc1cc([N+](=O)[O-])ccc1F	n	n	n	n	x	x
CS(=O)(=O)N(CC(=O)N1CCN(c2ccccc2)CC1)Cc1ccc(Cl)cc1	5.0	n	n	n	n	n
COc1ccc(C2C(C#N)=C(N)Oc3cc(C)n(Cc4ccco4)c(=O)c32)c(OC)c1OC (configuration not stated)	n	n	n	n	x	x
CCOc1ccc(S(=O)(=O)NC2CCCCC2)cc1	5.3	n	n	n	n	n
C[C@H](N)COc1ncccc1C(=O)Nc1ccc2[nH]ncc2c1	n	n	n	n	x	x
COc1ccc(/C=C2/SC(=S)N(N)C2=O)cc1OC	n	n	n	n	x	x
CC(C)CN(C(=O)c1ccccc1Cl)c1nnc(-c2ccncc2)s1	6.3	n	n	n	n	n
CC(=O)Nc1ccc(NC(=O)COc2ccc(Cl)cc2Br)cc1	5.1	n	n	n	n	n
CC(C)c1nnc(NC(=O)CSc2nnc(NC(=O)Cc3ccccc3)s2)s1	n	n	n	n	x	x
SMILES	GPR151 activ	MITF inh	TEAD-YAP block	FBW7 act	GPR151 conf act	GPR119 counter
Cc1cccc(NC(=O)c2nc[nH]c2C(=O)Nc2cccc(C)c2)c1	6.6	n	n	n	n	n
CCOC(=O)c1c(-c2ccc(OC)cc2)oc2ccc(OC(=O)C(C)C)cc12	n	n	n	n	x	x
COc1ccc2sc(N(Cc3cccnc3)C(=O)c3ccccc3[N+](=O)[O-])nc2c1	8.6	n	n	n	n	n
Cc1cccc(NC(=O)CSc2cn(Cc3ccccc3C)c3ccccc23)c1	n	n	n	n	x	x
Cc1ccc(-c2cc(C(F)(F)F)n3ncc(C(=O)Nc4sc5c(c4C(=O)OC(C)C)CCCC5)c3n2)cc1	n	n	n	n	x	x
Fc1cccc(Nc2nc(-c3ccccc3F)nc3ccccc23)c1	n	n	n	n	x	x
O=C(CSc1cn(Cc2cccc(F)c2)c2ccccc12)N1CCc2ccccc21	n	n	n	n	x	x
O=C(/C=C/c1ccccc1)NCCOC(=O)Nc1ccccc1	9.8	n	n	n	n	n
CCCCOc1ccccc1NC(=O)/C=C/c1ccc(-c2ccccc2)cc1	5.3	n	n	n	n	n
Cc1cccc(NC(=O)C2C3C=CC4(O3)C2C(=O)N(C2CCC(C)CC2)C4C(=O)NC2CCCCC2C)c1 (configuration not stated)	n	n	n	n	x	x
Cc1nn(-c2ccc(Nc3ccc(NC(=O)c4cccc(F)c4)cc3)nn2)c(C)c1C	7.6	n	n	n	n	n
CC(C)N1C(=O)C(=O)c2ccccc21	n	n	n	n	x	x
CCCOc1ccc(N2C(=O)CC(NCCCc3ccccc3)C2=O)cc1 (configuration not stated)	6.1	n	n	n	n	n
CCCn1ncc(CN2CCC(n3nccc3NC(=O)CCc3ccccc3)CC2)c1C	6.6	n	n	n	n	n
c1cncc(-c2cc(N3CCOCC3)nc(-c3cccnc3)n2)c1	n	n	n	n	x	x
CCOC(=O)c1sc(NC(=O)CSc2nnc(CNC(=O)c3ccco3)n2-c2ccccc2OC)c(C(=O)OCC)c1C	8.7	n	n	n	n	n
COc1ccc2c(-c3csc(N)n3)c[nH]c2c1	8.4	n	n	n	n	n
N#Cc1ccc(NC(=O)c2cc(-c3ccc(Cl)cc3)on2)cc1	n	n	n	n	x	x
CC1=NN(C(N)=S)C(=O)C1N=Nc1ccccc1C (configuration not stated)	n	n	n	n	x	x
CCOC(=O)c1cnc(SCC(=O)Nc2ccc(Cl)cc2F)nc1N	n	n	n	n	x	x
NNC(=O)C(=O)Nc1cccc(Cl)c1	n	n	n	n	x	x
COc1ccc(NC(=O)C2CC3CCCN3C23C(=O)N(C)c2ccccc23)cc1OC (configuration not stated)	5.2	n	n	n	n	n
CC1(C)CC(=O)c2sc(NC(=O)COc3ccc(Cl)cc3)nc2C1	6.4	n	n	n	n	n
CCOC(=O)C(C(=O)Nc1ccccc1OC)C1CCCCC1 (configuration not stated)	5.1	n	n	n	n	n
CC(C)(C)c1ccc(S(=O)(=O)NNC(=S)NC2CCCC2)cc1	n	n	n	n	x	x
COc1cc2c(c(OC)c1)C(c1cc(OC)c(OC)cc1Br)CC(=O)N2 (configuration not stated)	5.1	n	n	n	n	n
